# FAS TE block: inhibitors of human fatty acid synthase thioesterase domain. recombinant FAS-TE, OMFH fluorogenic substrate, fluorescence endpoint. inhibition, % at 15 µM. P49327. AID 602261. 360,000 tested, 0.67% active;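 active = compounds whose normalised, plate-corrected inhibition of enzyme fluorescence in the single-dose primary screen is 50% or more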;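 note: 0% = DMSO with enzyme and 100% = substrate without enzyme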
# H9c2 protect: modulators protecting cardiomyocytes from myocardial damage; H9c2 cardiomyocytes, H2O2 injury protection, ATPLite, 2 h; protection from H2O2 cell death, % at 20 µM; 360,000 tested, 0.63% active; AID 588492;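 active = compounds giving at least 50% protection of heart cells from peroxide-induced death in the single-dose screen, raw or plate-pattern-corrected value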;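 note: 0% = DMSO wells with peroxide and 100% = DMSO wells without peroxide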
# MPTP block: inhibitors of mitochondrial permeability transition pore; isolated mouse mitochondria, Ca2+ swelling absorbance, 30 min; inhibition, % at 10 µM; AID 602449; 360,000 tested, 1.4% active;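 active = inhibition of 50% or more, scaled per plate between neutral and stimulator controls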;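 note: 0% = DMSO wells given calcium and 100% = 1 mM EGTA wells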
# Mot1-301 SUMO: blocks SUMOylation pathway, rescuing yeast Mot1-301 growth; 320,000 tested, 1% active; S. cerevisiae Mot1-301 growth rescue, ATP luminescence, 38.5C; percent above DMSO median, 100 means doubled; growth rescue, % at 18.8 µM;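 active = every valid replicate shows activation above 250% relative to neutral control wells; inactive = the rest, any valid replicate at or below 250%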;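 note: OY570 slx delta 5 strain wells were the positive control but not used for scaling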
# Yeast superoxide: lowers age-related superoxide in aged yeast cells; S. cerevisiae aged cells, superoxide DHE fluorescence; stronger effect = lower value; superoxide response (% of plate mean), % at 10 µM; 330,000 tested, 0.18% active;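 active = superoxide response under a set limit, about three screen SD below normal, cut at about 65% in these data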;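 note: yeast aged for seven days with compound at 30 °C before DHE staining; 100% = average MFI of all compound-treated wells on the plate with controls excluded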
# aDG glyco up: alpha-DG glycosylation activation; Pro5-aDG cells, alpha-DG glycosylation AlphaScreen (IIH6); 0% Pro5, 100% B10-LARGE cell signal; activation, % at 10 µM; 360,000 tested, 0.22% active; AID 624168;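 active = activation of at least 8% versus controls, or a plate z-score of at least 8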;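 note: Pro5 are CHO cells carrying HIG-tagged alpha-DG that lacks glycosylation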
# An asterisk follows results filed as active; . = not tested or not shown; + = active, no number; ! = not confirmed by another sample. An excerpt weighted towards active compounds, which were near 3.8% of everything screened.
SMILES,FAS TE block,H9c2 protect,MPTP block,Mot1-301 SUMO,Yeast superoxide,aDG glyco up
CCOC(=O)C1(CC2CC2)CCN(Cc2cnc(-c3ccccc3C)nc2)CC1,5,-4,2,946*,85,0
O=C(c1ccccc1)c1c[nH]c(C(=O)NNc2ccccc2)c1,0,-18,0,404*,100,4
CCOc1ccc(CNC(=O)c2ccccc2NC(=O)C2=CSCCO2)cc1,18,1,0,-10,116,0
CCOC(=O)N1CCC(NC(=O)c2cc3c(-c4ccc(OC)c(OC)c4)nn(C)c3s2)CC1,0,63*,0,-8,96,0
O=c1[nH]c2c(c3c1CCCC3)CCCC2,-3,74*,0,-11,86,0
COc1ccc(-c2cc(C(F)F)n3ncc(C(=O)NCC4CCCO4)c3n2)cc1 (configuration not stated),0,-1,0,18,121,0
Cc1nc2ccccc2c2c(N)c3ccccc3n12,-4,66*,-4,-24,111,0
O=C(c1ccc(N2CCCC2=O)cc1)N1CCN(c2ccccc2Cl)CC1,-3,-6,-1,-4,45*,1
COc1cccc(N2CC(C(=O)Nc3nnc(SCC(=O)NCc4ccco4)s3)CC2=O)c1 (configuration not stated),-5,-4,0,50,102,0
Cc1cccc(N2CCN(C(=S)NC3CCCCC3)CC2)c1C,-5,-3,19,+,101,0
Cc1nc2c(nc1C)C(=O)c1ccccc1C2=O,-3,-15,3,.,.,14*
Cc1ccc(/C=N/NC(=O)c2c(-c3ccccc3)noc2C)c(O)c1,25,54*,2,6,105,1
O=C(Cc1ccc(NC(=O)C2CCCN(C(=O)C3CC3)C2)cc1)Nc1cccc(C(=O)N2CCCCC2)c1 (configuration not stated),-16,-2,-3,.,.,0
CC(C)n1nnnc1SCC(=O)c1c(N)n(C2CC2)c(=O)[nH]c1=O,-5,-4,0,31,89,0
Cc1sc2nc(COC(=O)c3ccc(Cl)c(N)c3)[nH]c(=O)c2c1C,7,9,1,-29,110,0
COC(CNC(=O)C1CCN(S(=O)(=O)c2ccc3nc4c(c(C(=O)O)c3c2)CC(C)CC4)CC1)OC (configuration not stated),-3,2,0,42,95,0
O=C(Nc1ccc(C(=O)N2CCOCC2)cc1)c1cnn2c(C(F)F)cc(-c3ccccc3)nc12,12,55*,0,102,100,-1
CN1CCC(OC(c2ccccc2)c2ccccc2)CC1,0,6,1,321*!,105,0
O=C(N/N=C/c1ccc([N+](=O)[O-])s1)C(O)c1ccccc1 (configuration not stated),-7,-16,2,-10,180,11*
O=C(c1ccccn1)N1CCN(c2cccc(C(F)(F)F)c2)CC1,-5,1,0,363*,98,0
CCc1nc2c(OCC(=O)C(C)(C)C)cccn2c1N(C)C(=O)COc1ccccc1,-5,-1,-1,.,.,0
Cc1ccc(S(=O)(=O)NCCC2=CCCCC2)cc1,10,-10,-1,.,.,0
O=C1NCCNC1c1ccccc1 (configuration not stated),-8,14,0,.,.,0
Cc1ccc(-c2[nH]c3cc(C(N)=O)ccc3c(=O)c2O)cc1,-13,63*,3,3,88,0
O=C(COC(=O)c1ccc([N+](=O)[O-])s1)Nc1ccc(Cl)cn1,2,55*,0,-12,119,0
CN(C)S(=O)(=O)c1ccc(N2CCCC2)c(C(=O)N2CCN(S(=O)(=O)c3ccc(F)c(F)c3)CC2)c1,12,23,-2,.,.,0
COc1ccc(CN2CCC(=O)N([C@H](CO)c3ccccc3)CC2)cc1,-8,-1,-1,4,104,0
Nc1nc(Nc2ccccc2Cl)cc(=O)[nH]1,-4,-2,0,-3,97,0
CCn1cc(C(=O)NCc2cccc(F)c2)c(=O)c2cc(F)c(N3CCN(C(=O)c4ccco4)CC3)cc21,-218,55*,-4,-9,102,0
CC(=O)Nc1nc(C)c(C(C)=O)s1,-7,-2,-1,341*,106,0
